From PubChem BioAssay (EPA / NIEHS)
Calls of active or inactive are those of the source. Rule for the calls: active = hit-call score of the fitted dose curve at least 0.9, where 1 is the maximum; inactive = score below 0.9.

How the values were obtained:
[1] = read-out: Interleukin-1 alpha (IL1a), IL1A (gene 3552); assay: BSK_KF3CT_IL1a: BioMAP Diversity Plus: KF3CT Assay for Interleukin-1 alpha (IL1a) Biomarker Activity (AID 2283070); conditions: primary human keratinocytes with fibroblasts; actives raise or lower the signal
How it was run: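 Readout is IL-1a level by ELISA, compared bidirectionally with DMSO as baseline. Cells: human keratinocytes co-cultured with foreskin fibroblasts, harvested 24 h post-dose.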

[2] = read-out: TIMP metallopeptidase inhibitor 2 (TIMP2), TIMP2 (gene 7077); assay: BSK_KF3CT_TIMP2: BioMAP Diversity Plus: KF3CT Assay for TIMP metallopeptidase inhibitor 2 (TIMP2) Biomarker Activity (AID 2283071); conditions: primary human keratinocytes with fibroblasts; actives raise or lower the signal
How it was run: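 Measurements come from ELISA detection of TIMP-2 at 24 hours in a dosed human keratinocyte and foreskin fibroblast co-culture. DMSO serves as negative control and baseline.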

[3] = read-out: Transforming growth factor beta 1 (TGFb1), TGFB1 (gene 7040); assay: BSK_KF3CT_TGFb1: BioMAP Diversity Plus: KF3CT Assay for Transforming growth factor beta 1 (TGFb1) Biomarker Activity (AID 2283072); conditions: primary human keratinocytes with fibroblasts; actives raise or lower the signal
How it was run: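 TGF-b1 ELISA on a 24 h dosed co-culture of human keratinocytes and foreskin fibroblasts; cytotoxicity tracked in parallel cultures by SRB staining.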

[4] = read-out: Matrix Metallopeptidase 9 (MMP9), MMP9 (gene 4318); assay: BSK_KF3CT_MMP9: BioMAP Diversity Plus: KF3CT Assay for Matrix Metallopeptidase 9 (MMP9) Biomarker Activity (AID 2283074); conditions: primary human keratinocytes with fibroblasts; actives raise or lower the signal
How it was run: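 Values come from bidirectional fitting relative to DMSO of MMP-9 levels, which were measured by ELISA. Measurements were taken 24 h after chemical dosing of a keratinocyte and foreskin fibroblast co-culture.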

[5] = read-out: urokinase plasminogen activator (uPA), PLAU (gene 5328); assay: BSK_KF3CT_uPA: BioMAP Diversity Plus: KF3CT Assay for urokinase plasminogen activator (uPA) Biomarker Activity (AID 2283075); conditions: primary human keratinocytes with fibroblasts; actives raise or lower the signal
How it was run: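 Values derive from bidirectional fitting against DMSO controls. Keratinocyte/foreskin fibroblast co-cultures received chemical; 24 h later uPA was detected by ELISA, with SRB total-protein staining in parallel wells for overt cytotoxicity.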

[6] = read-out: E-selectin (Homo sapiens) (UniProt P16581); assay: BSK_LPS_Eselectin: BioMAP Diversity Plus: LPS Assay for Eselectin Biomarker Activity (AID 2283077); conditions: primary human HUVEC with PBMC; actives raise or lower the signal
How it was run: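 Primary human vascular co-culture (endothelium plus PBMC) was dosed with chemical, then E-selectin quantified by ELISA at 24 h. Endpoint values derive from bidirectional curve fitting relative to DMSO.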

[7] = BSK_LPS_SRB: Viability Assessment in the BioMAP Diversity Plus: LPS Assay (AID 2283079); conditions: primary human HUVEC with PBMC;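 note: total protein by sulforhodamine B absorbance as a cytotoxicity measure; measured one day after compound addition; fitted in both directions against DMSO so loss or gain of signal counts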
How it was run: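 Readout is SRB absorbance at 560 nm (0.1% stain, TCA-fixed parallel cultures) as a total-protein cytotoxicity measure. Cells: primary human umbilical vein endothelium plus peripheral blood mononuclear cells, 24 h after chemical exposure; DMSO served as baseline.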

[8] = read-out: Interleukin-1 alpha (IL1a), IL1A (gene 3552); assay: BSK_LPS_IL1a: BioMAP Diversity Plus: LPS Assay for Interleukin-1 alpha (IL1a) Biomarker Activity (AID 2283080); conditions: primary human HUVEC with PBMC; actives raise or lower the signal
How it was run: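 ELISA read-out of IL-1 alpha from a human primary vascular co-culture (endothelium plus PBMC) under LPS, sampled 24 hours post-dosing. Activity was fitted in both directions relative to DMSO controls.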

[9] = read-out: Monocyte Chemoattractant Protein-1 (MCP1), CCL2 (gene 6347); assay: BSK_LPS_MCP1: BioMAP Diversity Plus: LPS Assay for Monocyte Chemoattractant Protein-1 (MCP1) Biomarker Activity (AID 2283081); conditions: primary human HUVEC with PBMC; actives raise or lower the signal
How it was run: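 Human endothelial–PBMC co-cultures were dosed with chemical, then LPS-driven MCP-1 levels were quantified by ELISA at 24 h. Activity in either direction was fitted versus DMSO negative control.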

[10] = BSK_LPS_PGE2: BioMAP Diversity Plus: LPS Assay for Prostaglandin E2 (PGE2) Biomarker Activity (AID 2283082); conditions: primary human HUVEC with PBMC; actives raise or lower the signal
How it was run: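 Primary human endothelial cells and blood mononuclear cells, co-cultured with LPS, receive test chemical; PGE2 ELISA follows at 24 h, with SRB-stained parallel cultures flagging cytotoxicity.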

[11] = read-out: Macrophage colony-stimulating factor (MCSF), CSF1 (gene 1435); assay: BSK_LPS_MCSF: BioMAP Diversity Plus: LPS Assay for Macrophage colony-stimulating factor (MCSF) Biomarker Activity (AID 2283083); conditions: primary human HUVEC with PBMC; actives raise or lower the signal
How it was run: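 ELISA readout of M-CSF after 24 h compound exposure in a human endothelial/PBMC co-culture. Activity, in either direction, is fitted relative to DMSO vehicle.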

[12] = read-out: Tissue Factor, F3 (gene 2152); assay: BSK_LPS_TissueFactor: BioMAP Diversity Plus: LPS Assay for Tissue Factor Biomarker Activity (AID 2283084); conditions: primary human HUVEC with PBMC; actives raise or lower the signal
How it was run: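 ELISA signal for cell-surface Tissue Factor (CD142) was read 24 h after compound dosing of an LPS-stimulated human endothelial–PBMC primary co-culture. Gain or loss of signal was scored relative to DMSO.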

[13] = read-out: Tumor necrosis factor (Homo sapiens) (UniProt P01375); assay: BSK_LPS_TNFa: BioMAP Diversity Plus: LPS Assay for Tumour Necrosis Factor alpha (TNFa) Biomarker Activity (AID 2283085); conditions: primary human HUVEC with PBMC; actives raise or lower the signal;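 for AC50: TNFa protein level quantified by ELISA in the co-culture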
How it was run: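 ELISA-based TNFa endpoint in a human endothelial–PBMC co-culture sampled 24 h post-exposure. Curves were fitted in both directions using DMSO as baseline of activity.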

[14] = read-out: Vascular cell adhesion molecule 1 (VCAM1), VCAM1 (gene 7412); assay: BSK_LPS_VCAM1: BioMAP Diversity Plus: LPS Assay for Vascular cell adhesion molecule 1 (VCAM1) Biomarker Activity (AID 2283086); conditions: primary human HUVEC with PBMC; actives raise or lower the signal
How it was run: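 Measured by ELISA: VCAM-1 in LPS-activated HUVEC/PBMC co-cultures 24 h after treatment. Values reflect bidirectional fitting with DMSO as baseline.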

CD38, CD38 (gene 952) = assay: BSK_SAg_CD38: BioMAP Diversity Plus: SAg Assay for CD38 Biomarker Activity (AID 2283087); conditions: primary human HUVEC with PBMC; actives raise or lower the signal
How it was run: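 Measures CD38 on a human endothelial/PBMC co-culture driven by SEB and TSST-1, 24 h after compound exposure, using ELISA with fluorescence detection; DMSO defines baseline for bidirectional curve fitting.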

CD40, CD40 (gene 958) [15] = assay: BSK_SAg_CD40: BioMAP Diversity Plus: SAg Assay for CD40 Biomarker Activity (AID 2283088); conditions: primary human HUVEC with PBMC; actives raise or lower the signal
How it was run: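 Compounds were dosed onto a human primary endothelial–PBMC co-culture, and after 24 h CD40 was quantified by ELISA using a fluorescence signal. Activity in either direction was fitted relative to DMSO.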

CD69, CD69 (gene 969) = assay: BSK_SAg_CD69: BioMAP Diversity Plus: SAg Assay for CD69 Biomarker Activity (AID 2283089); conditions: primary human HUVEC with PBMC; actives raise or lower the signal
How it was run: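 Endothelial/PBMC co-culture; chemical added; 24 h incubation; CD69 ELISA with fluorescence detection; bidirectional fit vs DMSO.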

CD40, CD40 (gene 958) [16] = assay: BSK_LPS_CD40: BioMAP Diversity Plus: LPS Assay for CD40 Biomarker Activity (AID 2283076); conditions: primary human HUVEC with PBMC; actives raise or lower the signal
How it was run: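 Cells were dosed, incubated 24 h, then assayed for CD40 by ELISA. Gain or loss of signal was analysed relative to DMSO controls. The culture paired human umbilical vein endothelium with peripheral blood mononuclear cells.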

[17] = read-out: C-C motif chemokine 2 (Homo sapiens) (UniProt P13500); assay: BSK_KF3CT_MCP1: BioMAP Diversity Plus: KF3CT Assay for Monocyte Chemoattractant Protein 1 (MCP1/CCL2) Biomarker Activity (AID 2283073); conditions: primary human keratinocytes with fibroblasts; actives raise or lower the signal
How it was run: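 ELISA readout of MCP-1 after 24 h chemical dosing of a human skin primary co-culture of keratinocytes and foreskin fibroblasts. Activity was fitted in both directions against DMSO.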

[18] = read-out: Interleukin-8 (IL8), CXCL8 (gene 3576); assay: BSK_LPS_IL8: BioMAP Diversity Plus: LPS Assay for Interleukin-8 (IL8) Biomarker Activity (AID 2283078); conditions: primary human HUVEC with PBMC; actives raise or lower the signal
How it was run: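 Readout is IL-8 by ELISA, taken 24 h after compounds were added to LPS-stimulated endothelial/PBMC co-cultures. Both increases and decreases relative to DMSO control were scored through bidirectional fitting.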

Chain of Tumor necrosis factor (Homo sapiens) (P01375 whole entry, looked up): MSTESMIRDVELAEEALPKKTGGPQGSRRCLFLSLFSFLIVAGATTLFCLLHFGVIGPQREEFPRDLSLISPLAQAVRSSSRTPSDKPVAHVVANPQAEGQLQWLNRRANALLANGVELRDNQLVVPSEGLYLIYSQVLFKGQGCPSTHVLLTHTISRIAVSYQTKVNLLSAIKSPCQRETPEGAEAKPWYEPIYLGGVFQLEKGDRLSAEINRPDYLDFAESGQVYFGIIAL
Chain of E-selectin (Homo sapiens) (P16581 whole entry, looked up): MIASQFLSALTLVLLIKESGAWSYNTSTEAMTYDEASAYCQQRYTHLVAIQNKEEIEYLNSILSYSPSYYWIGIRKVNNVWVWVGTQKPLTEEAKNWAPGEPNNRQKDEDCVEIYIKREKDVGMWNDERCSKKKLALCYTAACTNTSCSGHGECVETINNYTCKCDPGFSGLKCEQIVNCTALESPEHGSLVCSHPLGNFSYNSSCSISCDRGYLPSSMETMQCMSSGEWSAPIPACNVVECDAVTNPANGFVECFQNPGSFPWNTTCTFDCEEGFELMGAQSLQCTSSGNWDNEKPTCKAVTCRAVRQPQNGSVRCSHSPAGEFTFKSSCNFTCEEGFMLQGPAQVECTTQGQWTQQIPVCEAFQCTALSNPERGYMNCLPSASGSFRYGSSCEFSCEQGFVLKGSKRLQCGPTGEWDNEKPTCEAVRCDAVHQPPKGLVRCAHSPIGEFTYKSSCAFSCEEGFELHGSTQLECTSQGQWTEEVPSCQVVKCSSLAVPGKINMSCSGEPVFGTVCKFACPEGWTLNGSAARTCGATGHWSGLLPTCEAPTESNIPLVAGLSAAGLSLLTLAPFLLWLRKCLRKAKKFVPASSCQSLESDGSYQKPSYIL

Structure (SMILES): c1ccc(-c2ccccc2)cc1
- outcome [1]: inactive
- outcome [2]: inactive
- outcome [3]: inactive
- outcome [4]: inactive
- outcome [5]: inactive
- outcome [6]: inactive
- outcome [7]: inactive
- outcome [8]: inactive
- outcome [9]: inactive
- outcome [10]: inactive
- outcome [11]: inactive
- outcome [12]: inactive
- outcome [13]: inactive
- outcome [14]: inactive
- outcome (CD38, CD38 (gene 952)): inactive
- outcome (CD40, CD40 (gene 958) [15]): inactive
- outcome (CD69, CD69 (gene 969)): inactive

Structure (SMILES): Cc1ccccc1CO[C@@H]1C[C@@]2(C(C)C)CC[C@]1(C)O2
- outcome [1]: inactive
- outcome [2]: inactive
- outcome [3]: inactive
- outcome [4]: inactive
- outcome (CD40, CD40 (gene 958) [16]): inactive
- outcome [6]: inactive
- outcome [7]: inactive
- outcome [8]: inactive
- outcome [9]: inactive
- outcome [10]: inactive
- outcome [11]: inactive
- outcome [12]: inactive
- outcome [13]: inactive
- outcome [14]: inactive
- outcome (CD38, CD38 (gene 952)): inactive
- outcome (CD40, CD40 (gene 958) [15]): inactive
- outcome (CD69, CD69 (gene 969)): inactive

Structure (SMILES): O=C(N[C@H]1CN2CCC1CC2)c1cc2ccoc2cn1
- outcome [2]: inactive
- outcome [3]: inactive
- outcome [17]: inactive
- outcome [4]: inactive
- outcome [5]: inactive
- outcome (CD40, CD40 (gene 958) [16]): inactive
- outcome [6]: inactive
- outcome [7]: inactive
- outcome [8]: inactive
- outcome [9]: inactive
- outcome [10]: inactive
- outcome [11]: inactive
- outcome [12]: inactive
- outcome [13]: inactive
- outcome [14]: inactive
- outcome (CD38, CD38 (gene 952)): inactive
- outcome (CD40, CD40 (gene 958) [15]): inactive
- outcome (CD69, CD69 (gene 969)): inactive

Structure (SMILES): ClC1=C(Cl)[C@]2(Cl)[C@@H]3[C@@H]4C[C@@H]([C@H]5O[C@@H]45)[C@@H]3[C@@]1(Cl)C2(Cl)Cl
- outcome [1]: inactive
- outcome [2]: inactive
- outcome [3]: inactive
- outcome [4]: inactive
- outcome [6]: inactive
- outcome [18]: inactive
- outcome [7]: inactive
- outcome [8]: inactive
- outcome [9]: inactive
- outcome [10]: inactive
- outcome [11]: inactive
- outcome [12]: inactive
- AC50 [13]: 3.05 µM (active)
- AC50 [14]: 14.4 µM (active)
- AC50 (CD38, CD38 (gene 952)): 14.4 µM (active)
- AC50 (CD40, CD40 (gene 958) [15]): 11.2 µM (active)
- outcome (CD69, CD69 (gene 969)): inactive

Structure (SMILES): O=C(NC(=O)c1cc(F)c(F)cc1Cl)Nc1cc(F)ccc1N1CCC(C(=O)O)CC1
- outcome [1]: inactive
- outcome [2]: inactive
- outcome [3]: inactive
- outcome [17]: inactive
- outcome [4]: inactive
- outcome [6]: inactive
- outcome [7]: inactive
- outcome [8]: inactive
- outcome [9]: inactive
- outcome [10]: inactive
- outcome [11]: inactive
- outcome [12]: inactive
- AC50 [13]: 10 µM (active)
- outcome [14]: inactive
- outcome (CD38, CD38 (gene 952)): inactive
- outcome (CD40, CD40 (gene 958) [15]): inactive
- outcome (CD69, CD69 (gene 969)): inactive

Structure (SMILES): Nn1cnnc1
- outcome [2]: inactive
- outcome [3]: inactive
- outcome [17]: inactive
- outcome [4]: inactive
- outcome [5]: inactive
- outcome [6]: inactive
- outcome [18]: inactive
- outcome [7]: inactive
- outcome [8]: inactive
- outcome [9]: inactive
- outcome [10]: inactive
- outcome [11]: inactive
- outcome [12]: inactive
- outcome [13]: inactive
- outcome [14]: inactive
- outcome (CD38, CD38 (gene 952)): inactive
- outcome (CD40, CD40 (gene 958) [15]): inactive
- outcome (CD69, CD69 (gene 969)): inactive
